Consider 40 compounds from PubChem BioAssay (NCATS).

Records with an inconclusive call do not appear. Calls of active or inactive are those of the source. The call rests on the fitted dose curve; in most records, active means well fitted activation curve with a large enough effect in the repeat runs; inconclusive means weak or mixed curves; inactive means flat fitted curve, though single readings scatter.

The nature of this test: qHTS assay for small molecule agonists of the antioxidant response element (ARE) signaling pathway measured by Nrf2-dependant transcriptional activity (AID 720636). Further: % of control where 0% means no effect. The following applies: ARE-luc HepG2, Nrf2 luciferase reporter, 16 h; series mostly up to 92.4 µM; activation: at the top concentration. From the text:
National Center for Advancing Translational Sciences [NCATS] NIH Chemical Genomics Center [NCGC] U.S. Environmental Protection Agency [EPA] National Institutes of Environmental Health Sciences [NIEHS] National Toxicology Program [NTP] Assay Overview: The antioxidant response element (ARE) signaling pathway plays an important role in the cellular anti-oxidant defense. Exposure to stressors which are exogenous like ionizing radiations, chemicals, U-V light, and endogenous like cell signaling, metabolic processes or inflammation, reactive oxygen species (ROS), can induce oxidative stress in the cells. Oxidative stress has been implicated in the pathogenesis of a variety of diseases ranging from cancer to neurodegeneration. ARE-luc HepG2 cell line (Simmons et al., Current Chemical Genomics, 5:1-12, 2011) has been used for identifying the chemicals that induce oxidative stress. The cell line has an Nrf2-responsive luciferase reporter gene that has been engineered to measure Nrf2-dependant transcriptional activity.
Assay Protocol Summary: For measuring ARE induction; 2,000 ARE-luc HepG2 cells in 5 uL of assay medium containing 1% dialyzed FBS per well were dispensed into white wall/solid bottom 1536-well plates using a Flying Reagent Dispenser (FRD) (Aurora Discovery). The assay plates were incubated for 6 hr at 37 C to allow cell attachment to the well bottom, followed by the transfer of 23 nL compound or DMSO vehicle by a pin tool (Kalypsys). The plates were incubated for 16 hr at 37 C and 5% CO2, followed by the addition of 5 uL of ONE-GloTM luciferase reagent (Promega) into each well using FRD. After 30 min room temperature incubation, plates were read on a ViewLux plate reader (PerkinElmer).
Turning to `N#C/C(N)=C(/N)C#N`, the “activation” value was -0.25% (inactive).
Turning to `O=C(O)c1cc(Cl)ccc1Cl`, the “activation” value was -0.146% (inactive).
On the same count and under the same terms, for `Brc1cccc(-c2ccccc2)c1` the value was -1.39% (inactive); for `ClCCOCCCl`, -0.196% (inactive).
The same measure, in the same setting: for `OC[P+](CO)(CO)CO` the value was 0.122% (inactive); for `O=NN1CCCCC1`, -0.626% (inactive).
Take `CC(Cl)CCl` (stereo not given): the “activation” value was -1.71% (inactive).
Take `ClCC(Cl)CCl`: the Potency result is “inactive”.
Consider `BrCC(Br)C1CCC(Br)C(Br)C1` (stereo not given), for which the “activation” value was -0.761% (inactive).
As to `CN=C=O`, the “activation” value is -0.527% (inactive).
Consider `O=C(O)CCl`, for which the “activation” value was -1.14% (inactive).
With `O=S(=O)(Cl)c1ccccc1`, the Potency result was “inactive”.
Regarding `C=CC#N`, the “activation” value was -0.504% (inactive).
Take `Cc1ccc([N+](=O)[O-])cc1`: the “activation” value is 0.202% (inactive).
For the compound `CCOC(=O)C1OC1(C)c1ccccc1` (stereo not given), the “activation” value is -0.0195% (inactive).
On to `CCNCC`, for which the “activation” value was -0.958% (inactive).
For the compound `c1ccoc1`, the “activation” value was -0.156% (inactive).
Consider `Cc1cccc(C)c1N`, for which the “activation” value is -1.5% (inactive).
Same read-out and setting: for `Oc1cc(Cl)cc(Cl)c1` the value was -1.21% (inactive).
On to `Clc1ccc(Cl)c(Cl)c1`, for which the Potency result was “inactive”.
In the case of `CCOC(=O)CBr`, the “activation” value is -0.915% (inactive).
With `O=[N+]([O-])/C=C/c1ccccc1`, the “activation” value was 1.65% (inactive).
Turning to `C1CC2OC2CC1C1CO1` (stereo not given), the Potency entry was “inactive”.
Same read-out and setting: for `CCSC(=O)N1CCCCCC1` the value was “inactive”.
In the case of `O=C(O)c1cccc(Cl)c1`, the “activation” value was -0.775% (inactive).
Still for that read-out and setting: for `CCCCOCC1CO1` (stereo not given) the value was 0.392% (inactive).
Turning to `O=C(Cl)OCc1ccccc1`, the “activation” value is -1.51% (inactive).
As for `Clc1ccc(C(Cl)(Cl)Cl)c(Cl)c1`, the “activation” value is -1.43% (inactive).
On the same count and under the same terms, for `C/C=C/CC#N` the value was -1.09% (inactive); for `CC(=O)CCC(C)=O`, -2.24% (inactive).
In the case of `NC1CCC(CC2CCC(N)CC2)CC1` (stereo not given), the Potency result was “inactive”.
`COc1ccccc1N`: the “activation” value was -0.338% (inactive).
Still for that read-out and setting: the figure for `O=[N+]([O-])c1ccccc1CCl` is 0.333% (inactive); for `CN1CSC(=S)N(C)C1` it is 2.68% (inactive); for `CN(C)C(=O)Cl` it is -0.487% (inactive).
Take `CC(C)OC(=O)Cc1ccccc1`: the “activation” value is -0.398% (inactive).
Turning to `CCCCCOC(=O)c1ccccc1C(=O)OCCCCC`, the Potency result is “inactive”.
On to `Nc1ccc([N+](=O)[O-])cc1[N+](=O)[O-]`, for which the “activation” value is -1.61% (inactive).
Still for that read-out and setting: for `C=CC(=O)OC` the value was -1.85% (inactive); for `O=C(O)C(Br)CBr` (stereo not given), -0.226% (inactive).
